In PubChem BioAssay AID463173 (ICCB-Longwood Screening Facility, Harvard Medical School, 2010):
Screen size: about 52,000 compounds; about 4,300 (8.3%) were called active. What follows is part of a selection rich in actives, with near analogues and random picks from the rest. Unmarked numbers belong to inactive results. Rule as the data show it: active = survival mostly below about 52% (no sharp cut-off); inactive = mostly above about 56%.

tested on: DeltatarO mutant; test: S. aureus survival, RN4220 and DeltatarO strains – OD600, teichoic acid synthesis inhibitors, primary screen (AID 463173); conditions: S. aureus RN4220 wild type/DeltatarO growth, OD600, 18 h, stronger effect = lower value, screened at 18.75 µg/mL (by protocol)

First: CCOc1ccc(C(=O)Nc2ccc3nc(SCc4ccccc4)sc3c2)cc1
Second: COc1ccc(C(=O)c2cnc3ccc(C)cc3c2S(=O)(=O)c2ccccc2)cc1
The survival of the first is higher: 91% for the first, 69% for the second.

First: O=c1c2c(nc3n1CCCS3)-c1ccccc1CC21CCCC1
Second: CC1=C(C(=O)OC2CCCCCC2)C(c2cccc(F)c2F)CC(=O)N1 (stereo unspecified)
The survival of the first is lower: 73% for the first, 128% for the second.

First: CC(NC(=O)c1ccc(F)cc1)c1nc2ccccc2[nH]1 (stereo unspecified)
Second: COc1ccccc1Cc1nc2ccccc2[nH]c1=O
The survival of the first is higher: 83% for the first, 54% for the second.

Compared with `O=C(Cn1c(=O)nc(-c2ccccc2)c2ccccc21)Nc1ccc(Cl)cc1F`, `O=C(CSc1c2c(nc3ccccc13)CCC2)Nc1ccc(F)cc1F` is lower in survival: 73% for the first, 69% for the second.

Compared with `Clc1ccccc1-c1nnc(COc2ccccc2)o1`, `Cc1ccc(CN(C(=O)COc2ccc(Cl)c(C)c2)c2ccccn2)o1` is higher in survival: 50% for the first, 52% for the second.

Going from `CC(CNC(=O)c1sc2ncccc2c1-n1cccc1)c1ccccc1` (stereo unspecified) to `CC1=C(C(=O)Nc2ccccc2)C(c2cccnc2)n2nc(SCc3ccccc3Cl)nc2N1` (stereo unspecified), the survival rises from 102% to 179%.

Compared with `COCCCNC(=O)CCCn1c(=O)c2ccccc2n(CC(=O)Nc2ccc(C)cc2Cl)c1=O`, `CCCCN(C)CCNC(=O)c1ccc2c(=O)n(CCc3ccccc3)c(=O)[nH]c2c1` is lower in survival: 96% for the first, 77% for the second.

`COc1cc(NC(=O)CN2CCN(CC(=O)Nc3ccc(F)cc3)CC2)cc(OC)c1` and `CC(C)NC(=O)c1ccc(NC(=O)N2CCCCc3ccccc32)cc1` are the same in survival: 70% for the first, 70% for the second.

Going from `CCN(C(=O)Cn1ncc2c(=O)oc3ccccc3c21)c1ccccc1F` to `COC(=O)C1(CO)NC(c2ccccc2F)C2C(=O)N(c3ccccc3)C(=O)C21` (stereo unspecified), the survival falls from 118% to 86%.

Going from `Cc1ccc2nc(-c3ccc(O)cc3)c(Nc3ccc(Cl)cc3)n2c1` to `Oc1ccc(-c2nc3ccc(Cl)cn3c2Nc2ccc3c(c2)OCO3)cc1`, the survival rises from 59% to 106%.

First: Cc1ccc(C(=O)OCc2cc(=O)n3nc(-c4cccs4)sc3n2)cc1
Second: COc1ccc(-c2nc(C)c(CCNC(=O)c3cccs3)s2)cc1
The survival of the first is higher: 95% for the first, 61% for the second.

Going from `O=C(Cn1nc2c(cc1=O)CCCC2)Nc1ccc(F)cc1F` to `CCOC(=O)C1CCCN(c2c3c(nc4cc(-c5ccc(F)cc5)nn24)CCCC3)C1` (stereo unspecified), the survival falls from 118% to 76%.

Compared with `CCC(C(=O)Nc1ccc(C(=O)OC)cc1)n1nc(-c2ccc(C)cc2)c2c(c1=O)CCCC2` (stereo unspecified), `CCc1ccc(NC(=O)Cn2c(=O)ccc3cc(S(=O)(=O)N4CCCC4)ccc32)cc1` is higher in survival: 102% for the first, 144% for the second.

Compared with `CCC(C(=O)Nc1cc(OC)ccc1OC)n1c(C)c2cnn(-c3ccccc3)c(=O)c2c1C` (stereo unspecified), `CCC1Oc2ccccc2N(CC(=O)NCCc2ccc(OC)c(OC)c2)C1=O` (stereo unspecified) is higher in survival: 107% for the first, 115% for the second.

Compared with `CCOc1ccc(NC(=O)CSC2=Nc3ccccc3C3=NC(CCC(=O)NCc4cccs4)C(=O)N23)cc1` (stereo unspecified), `CCc1ccc(-n2c(=O)c3ccc(C(=O)NCCc4ccccc4)cc3n(CC(N)=O)c2=O)cc1` is higher in survival: 70% for the first, 86% for the second.

Compared with `CCN1CCN(Cc2c(C)[nH]c3c(C)cc(C)cc3c2=O)CC1`, `CCOC(=O)c1c(S(=O)(=O)NCC(=O)N2CCN(c3cc(C)ccc3C)CC2)c(C)n(C)c1C` is higher in survival: 59% for the first, 71% for the second.

Going from `CN1C(=O)c2ccccc2Sc2ccc(NC(=O)N3CCN(c4cccc(Cl)c4)CC3)cc21` to `COc1ccccc1N1CCN(C(=O)c2ccc3c(c2)CCN3S(=O)(=O)c2ccccc2)CC1`, the survival falls from 87% to 62%.

Going from `CCOC(=O)CN1C(=O)c2cccnc2Oc2ccccc21` to `COc1ccc(NC(=O)Cn2nnnc2-c2ccccc2F)c(C)c1`, the survival falls from 87% to 74%.

First: COc1ccccc1OCCSc1nc(-c2ccc(C(C)(C)C)cc2)nc2cc(=O)[nH]n12
Second: C=CCc1ccccc1OCCSc1nc(-c2ccccc2F)nc2cc(=O)[nH]n12
The survival of the first is lower: 49% for the first, 99% for the second.

Going from `CCOc1ccc(NC(=O)COc2ccc(S(=O)(=O)NC3CCCCC3)cc2)cc1` to `COc1ccc(NC(=O)COc2ccc(S(=O)(=O)NC3CCCCC3)cc2)c(OC)c1`, the survival rises from 62% to 66%.

First: CCC(C)NC(=O)Cn1ccc2cc(S(=O)(=O)N3CCCCCC3)ccc21 (stereo unspecified)
Second: Cc1cccc(NC(=O)Cn2c(=O)ccc3cc(S(=O)(=O)N4CCCC4)ccc32)c1C
The survival of the first is higher: 118% for the first, 105% for the second.

Compared with `Cc1ccc(CNC(=O)Cn2c(=O)ccc3cc(S(=O)(=O)N4CCCC4)ccc32)cc1`, `Cc1ccc(NC(=O)Cn2c(=O)ccc3cc(S(=O)(=O)N4CCCC4)ccc32)cc1C` is higher in survival: 92% for the first, 98% for the second.

Going from `CCc1ccccc1NC(=O)Cn1c(=O)ccc2cc(S(=O)(=O)N3CCC(C)CC3)ccc21` to `CCOc1ccccc1NC(=O)Cn1c(=O)ccc2cc(S(=O)(=O)N3CCC(C)CC3)ccc21`, the survival falls from 92% to 55%.

Going from `O=C(Cn1c(=O)ccc2cc(S(=O)(=O)N3CCCC3)ccc21)Nc1ccccc1` to `CCCCNC(=O)CN1C(=O)COc2ccc(S(=O)(=O)N3CCCCCC3)cc21`, the survival rises from 57% to 80%.

First: O=C(Nc1ccc(N2CCC(c3ccccc3)C2)c(C(=O)O)c1)c1ccc(Cl)cc1 (stereo unspecified)
Second: COc1ccccc1CNC(=O)c1ccc2c(c1)CCN2S(=O)(=O)c1ccc(Cl)cc1
The survival of the first is lower: 60% for the first, 82% for the second.

Going from `CCNC(=O)C1CCCN(c2nn3cc(-c4ccc(C)cc4)nc3s2)C1` (stereo unspecified) to `CCOc1ccc2nc(N3CCCC(C(=O)NCc4ccc(C)cc4)C3)sc2c1` (stereo unspecified), the survival falls from 74% to 71%.

First: COCCCNC(=O)c1cc(-c2ccc(OC)cc2)nc2n[nH]c(-c3ccc(Cl)cc3)c12
Second: CCOc1ccc(C(=O)c2cnc3ccc(Cl)cc3c2S(=O)(=O)c2ccc(C)cc2)cc1
The survival of the first is lower: 73% for the first, 80% for the second.

First: Cn1c(=O)n(C)c2cc(N3CCOCC3)c(NC(=O)c3ccccc3Br)cc21
Second: CCS(=O)(=O)N1CCc2cc(C(=O)NCc3ccccc3Cl)ccc21
The survival of the first is lower: 82% for the first, 89% for the second.

First: COc1cccc(NC(=O)CC2NCCNC2=O)c1 (stereo unspecified)
Second: CC(=O)N1CCC(N(Cc2ccc(C)o2)C(=O)Nc2cccc(C(F)(F)F)c2)CC1
The survival of the first is lower: 84% for the first, 91% for the second.

First: CCOC(=O)C1CCN(c2c(C(=O)c3ccc(OCC)cc3)cnc3ccc(OC)cc23)CC1
Second: CCOC(=O)C1CCN(c2c(C(=O)c3ccc(OC)cc3)cnc3ccccc23)CC1
The survival of the first is lower: 37% for the first, 125% for the second.

Going from `CCc1ccc2ncc(C(=O)c3ccc(C)c(C)c3)c(N3CCC(C(N)=O)CC3)c2c1` to `CCc1ccc(C(=O)c2cnc3ccc(F)cc3c2S(=O)(=O)c2ccccc2)cc1`, the survival rises from 86% to 123%.

Compared with `COc1ccc(S(=O)(=O)c2cnc3cc(OC)c(OC)cc3c2N2CCCC(C)C2)cc1` (stereo unspecified), `CCOC(=O)c1cc(S(=O)(=O)N2CCN(c3ccc(OC)cc3)CC2)[nH]n1` is higher in survival: 116% for the first, 128% for the second.

Going from `CCOC(=O)C1CCCN(C(=O)c2ccc(OCC)cc2)C1` (stereo unspecified) to `CCS(=O)(=O)N1CCc2cc(C(=O)NCc3ccccc3)ccc21`, the survival falls from 77% to 68%.

Going from `CCC(=O)NC1CC(=O)N(c2ccc3c(c2)OCCO3)C1` (stereo unspecified) to `Cc1ccc(NC(=O)CCn2cnc3onc(-c4ccc(F)cc4)c3c2=O)c(Br)c1`, the survival rises from 82% to 102%.

First: COc1cccc2c1ncc1c(-c3ccc(C)cc3)nn(-c3cccc([N+](=O)[O-])c3)c12
Second: CC(=O)Nc1ccc(/C=C/c2nc(-c3ccccc3O)n(-c3ccccc3)n2)cc1
The survival of the first is higher: 87% for the first, 84% for the second.

Going from `Cc1nc(C)c(C(=O)N/N=C/c2ccc(O)cc2O)cc1C(=O)N/N=C/c1ccc(O)cc1O` to `CC(=O)Nc1ccc(/C=C/c2noc(-c3ccccc3O)n2)cc1`, the survival falls from 80% to 75%.

Going from `CN(C)c1ccc(/C=C/c2noc(-c3ccccc3O)n2)cc1` to `Oc1ccccc1-c1nc(/C=C/c2ccc(F)cc2)no1`, the survival falls from 86% to 79%.

Compared with `N#Cc1nc(/C=C/c2ccc(F)cc2)oc1N1CCN(c2ccccc2)CC1`, `CN(C)c1ccc(/C=N/NC(=O)c2ccccc2)cc1` is higher in survival: 73% for the first, 95% for the second.

`Oc1ccc(-c2nc3ccc(Cl)cn3c2Nc2ccc(Cl)cc2)cc1` was tested, and the survival was 16% (active).
With `CCC(C(=O)Nc1cc(OC)ccc1OC)n1nc(-c2ccccc2)c2c(c1=O)CCCC2` (stereo unspecified) the survival was 35% (active).
With `CCC(C(=O)Nc1ccc(F)cc1F)n1nc(-c2ccccc2)c2c(c1=O)CCCC2` (stereo unspecified) the survival was 38% (active).
In the case of `C=CCc1ccccc1OCCSc1nc(-c2ccc(C(C)(C)C)cc2)nc2cc(=O)[nH]n12`, the survival was 32% (active).
For `CCOc1ccccc1NC(=O)COc1ccc(S(=O)(=O)NC2CCCCC2)cc1`, the survival was 48% (active).
With `CCc1ccccc1NC(=O)Cn1c(=O)ccc2cc(S(=O)(=O)N3CCCC3)ccc21` the survival was 46% (active).
In the case of `CCC(C)NC(=O)Cn1c(=O)ccc2cc(S(=O)(=O)N3CCCC3)ccc21` (stereo unspecified), the survival was 37% (active).
`CCOc1ccccc1NC(=O)Cn1c(=O)ccc2cc(S(=O)(=O)N3CCCC3)ccc21` was tested, and the survival was 0% (active).
For `Cc1ccc(NC(=O)Cn2c(=O)ccc3cc(S(=O)(=O)N4CCCC4)ccc32)cc1N(C)C`, the survival was 32% (active).
`COc1cc2ncc(C(=O)c3ccc(C)cc3)c(N3CCCCC3)c2cc1OC` was tested, and the survival was 2% (active).
`CCOC(=O)C1CCCN(c2c(C(=O)c3ccc(OCC)cc3)cnc3ccccc23)C1` (stereo unspecified) was tested, and the survival was -3% (active).
For `CCOC(=O)C1CCCN(c2c(C(=O)c3ccc(C)cc3)cnc3ccc(OCC)cc23)C1` (stereo unspecified), the survival was 10% (active).
With `CCOC(=O)C1CCN(c2c(C(=O)c3ccc(C)cc3)cnc3ccc(F)cc23)CC1` the survival was 2% (active).
In the case of `CCOC(=O)C1CCCN(c2c(C(=O)c3ccccc3)cnc3ccc(F)cc23)C1` (stereo unspecified), the survival was 35% (active).
In the case of `CCS(=O)(=O)N1CCc2cc(C(=O)NCc3ccccc3OC)ccc21`, the survival was 40% (active).
In the case of `COc1ccccc1CNC(=O)c1ccc2c(c1)CCN2S(=O)(=O)c1ccccc1`, the survival was 43% (active).
`CN(C)c1ccc(/C=C/c2nc(-c3ccccc3O)n(-c3ccccc3)n2)cc1` was tested, and the survival was 42% (active).
For `Oc1ccc(/C=C/c2nc(-c3ccccc3O)n(-c3ccccc3)n2)c(O)c1`, the survival was -3% (active).
With `Oc1ccccc1-c1nc(/C=C/c2ccc(F)cc2)nn1-c1ccccc1` the survival was 26% (active).
For `Oc1ccccc1-c1nc(/C=C/c2ccccc2)nn1-c1ccccc1`, the survival was 7% (active).
